# Tests used:
# Assay in all cases: DAPPL (digital affinity profiling via proximity ligation, sequencing); 10 mM Tris-HCl pH 7.5, 50 mM NaCl, 1 mM DTT, 4% glycerol, room temperature, 30 min; GST-TFs on glutathione beads, 16-mer random dsDNA library, 0.1% formaldehyde crosslink after washing; high values mean tight binding
# Settings in all cases: protein: recombinant; tags: N-terminal GST; dsDNA, one strand shown
# FLI1 = molecular target: T1, FLI1 (Homo sapiens, UniProt Q01543 1-452)
# T1 sequence: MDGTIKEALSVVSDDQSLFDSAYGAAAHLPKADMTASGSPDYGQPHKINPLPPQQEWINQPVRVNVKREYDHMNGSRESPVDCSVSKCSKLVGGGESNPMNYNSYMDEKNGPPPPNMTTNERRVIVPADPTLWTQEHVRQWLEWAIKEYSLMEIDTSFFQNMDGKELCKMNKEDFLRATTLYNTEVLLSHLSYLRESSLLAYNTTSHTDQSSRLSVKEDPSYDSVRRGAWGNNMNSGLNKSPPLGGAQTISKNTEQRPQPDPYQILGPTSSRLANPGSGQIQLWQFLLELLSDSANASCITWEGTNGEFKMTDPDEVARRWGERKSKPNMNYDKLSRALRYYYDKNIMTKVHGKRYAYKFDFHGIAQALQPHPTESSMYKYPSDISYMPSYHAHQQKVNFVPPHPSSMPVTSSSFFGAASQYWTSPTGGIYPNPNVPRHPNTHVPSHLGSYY
# Outline: (§1)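 Binding signal is each hexamer's read frequency for a factor divided by its frequency in the tag-only sample. The factors were GST-fused human transcription factors from yeast, captured on glutathione beads, DNA-barcoded and pooled with that sample. Pools were incubated with 200 nmole of a random double-stranded 16-mer DNA library in Tris/NaCl/DTT/glycerol buffer at room temperature for 30 min, then washed, crosslinked with 0.1% formaldehyde, proximity-ligated with BsaI/T4 ligase (1 h, 37 °C), PCR-amplified and sequenced on an Illumina NextSeq500.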
# ELK1 = molecular target: T2, ELK1 (Homo sapiens, UniProt P19419 1-428)
# T2 sequence: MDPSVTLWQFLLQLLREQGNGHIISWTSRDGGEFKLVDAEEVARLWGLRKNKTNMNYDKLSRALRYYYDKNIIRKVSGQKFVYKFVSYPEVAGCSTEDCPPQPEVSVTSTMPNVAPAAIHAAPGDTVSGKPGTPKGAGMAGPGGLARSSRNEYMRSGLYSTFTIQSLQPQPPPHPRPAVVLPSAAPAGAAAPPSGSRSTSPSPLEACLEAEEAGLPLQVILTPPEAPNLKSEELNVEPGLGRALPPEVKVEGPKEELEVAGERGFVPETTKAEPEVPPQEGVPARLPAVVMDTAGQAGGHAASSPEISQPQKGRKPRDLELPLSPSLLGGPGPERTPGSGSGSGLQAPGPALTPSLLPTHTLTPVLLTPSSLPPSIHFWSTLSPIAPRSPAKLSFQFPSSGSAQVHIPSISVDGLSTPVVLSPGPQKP
# Outline: as §1
# GABPA = molecular target: T3, GABPA (Homo sapiens, UniProt Q06546 1-454)
# T3 sequence: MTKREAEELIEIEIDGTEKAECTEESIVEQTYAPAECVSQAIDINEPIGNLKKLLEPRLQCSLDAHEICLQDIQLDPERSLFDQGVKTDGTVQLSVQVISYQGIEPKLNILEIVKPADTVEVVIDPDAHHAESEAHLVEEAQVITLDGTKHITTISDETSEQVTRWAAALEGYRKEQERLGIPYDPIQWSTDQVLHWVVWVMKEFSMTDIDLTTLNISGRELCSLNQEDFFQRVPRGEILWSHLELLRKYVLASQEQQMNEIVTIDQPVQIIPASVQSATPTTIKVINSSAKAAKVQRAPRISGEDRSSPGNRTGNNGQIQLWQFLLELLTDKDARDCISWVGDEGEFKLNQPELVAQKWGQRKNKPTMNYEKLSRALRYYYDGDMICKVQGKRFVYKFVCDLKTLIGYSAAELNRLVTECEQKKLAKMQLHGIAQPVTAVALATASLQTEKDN
# Outline: as §1
# ERG = molecular target: T4, ERG (Homo sapiens, UniProt P11308 1-479)
# T4 sequence: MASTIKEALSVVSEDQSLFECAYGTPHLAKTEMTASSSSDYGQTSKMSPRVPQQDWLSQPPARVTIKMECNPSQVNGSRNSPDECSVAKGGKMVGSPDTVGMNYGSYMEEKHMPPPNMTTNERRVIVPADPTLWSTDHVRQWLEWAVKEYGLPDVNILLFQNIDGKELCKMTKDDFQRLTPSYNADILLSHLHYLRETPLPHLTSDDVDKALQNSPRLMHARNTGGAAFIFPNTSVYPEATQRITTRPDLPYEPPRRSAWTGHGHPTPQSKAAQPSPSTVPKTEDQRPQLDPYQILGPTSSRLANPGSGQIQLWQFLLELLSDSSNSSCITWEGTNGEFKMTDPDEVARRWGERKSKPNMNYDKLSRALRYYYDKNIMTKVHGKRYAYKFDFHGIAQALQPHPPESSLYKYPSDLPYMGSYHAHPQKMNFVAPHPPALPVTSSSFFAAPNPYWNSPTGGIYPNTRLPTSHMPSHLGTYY
# Outline: as §1
# ELF1 = ELF1 (Homo sapiens, UniProt P32519 1-619)
# ELF1, sequence (P32519 whole entry): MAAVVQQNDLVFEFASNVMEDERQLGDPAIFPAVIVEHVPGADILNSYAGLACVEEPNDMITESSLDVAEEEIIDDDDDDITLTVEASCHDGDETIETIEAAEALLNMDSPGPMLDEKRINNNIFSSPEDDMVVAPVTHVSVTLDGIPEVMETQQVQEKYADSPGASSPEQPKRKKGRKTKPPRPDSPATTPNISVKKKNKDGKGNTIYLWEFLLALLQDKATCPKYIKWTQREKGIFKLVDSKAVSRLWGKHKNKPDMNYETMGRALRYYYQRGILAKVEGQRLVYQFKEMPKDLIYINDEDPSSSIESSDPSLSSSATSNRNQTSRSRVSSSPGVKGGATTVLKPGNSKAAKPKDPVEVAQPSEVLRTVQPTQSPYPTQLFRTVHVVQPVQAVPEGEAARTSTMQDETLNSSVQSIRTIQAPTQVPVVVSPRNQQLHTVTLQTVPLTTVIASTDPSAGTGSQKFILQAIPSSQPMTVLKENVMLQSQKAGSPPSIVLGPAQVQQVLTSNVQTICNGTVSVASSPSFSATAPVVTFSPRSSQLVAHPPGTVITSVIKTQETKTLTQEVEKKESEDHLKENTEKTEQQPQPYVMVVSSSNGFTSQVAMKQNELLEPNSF
# Outline: as §1
# EHF = molecular target: T5, EHF (Homo sapiens, UniProt Q9NZC4 1-300)
# T5 sequence: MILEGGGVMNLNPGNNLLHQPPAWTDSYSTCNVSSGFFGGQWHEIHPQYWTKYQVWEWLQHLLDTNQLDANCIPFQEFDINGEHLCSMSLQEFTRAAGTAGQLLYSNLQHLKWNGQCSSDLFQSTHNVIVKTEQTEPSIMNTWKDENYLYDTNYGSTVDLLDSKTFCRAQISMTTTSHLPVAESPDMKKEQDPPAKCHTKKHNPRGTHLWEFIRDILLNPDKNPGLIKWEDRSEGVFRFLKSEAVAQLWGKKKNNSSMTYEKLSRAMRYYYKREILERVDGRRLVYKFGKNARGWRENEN
# Outline: as §1
# SPIB = SPIB (Homo sapiens, UniProt Q01892 1-262)
# SPIB, sequence (Q01892 whole entry): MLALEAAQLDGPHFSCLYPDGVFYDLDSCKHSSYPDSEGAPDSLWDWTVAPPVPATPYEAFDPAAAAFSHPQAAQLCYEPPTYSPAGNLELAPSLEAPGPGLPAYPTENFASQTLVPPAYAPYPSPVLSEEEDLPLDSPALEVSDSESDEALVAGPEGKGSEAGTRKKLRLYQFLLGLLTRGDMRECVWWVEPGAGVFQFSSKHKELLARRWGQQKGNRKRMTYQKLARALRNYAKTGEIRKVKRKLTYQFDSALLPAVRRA
# Outline: as §1
# FEV = molecular target: T6, FEV (Homo sapiens, UniProt Q99581 1-238)
# T6 sequence: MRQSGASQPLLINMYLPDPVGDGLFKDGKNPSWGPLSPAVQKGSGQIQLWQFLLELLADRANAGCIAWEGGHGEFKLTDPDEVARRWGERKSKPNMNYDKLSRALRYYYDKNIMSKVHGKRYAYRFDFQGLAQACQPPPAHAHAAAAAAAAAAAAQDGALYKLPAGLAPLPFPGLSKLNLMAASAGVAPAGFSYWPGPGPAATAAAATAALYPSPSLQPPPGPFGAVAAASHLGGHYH
# Outline: as §1
# SPIC = molecular target: T7, SPIC (Homo sapiens, UniProt Q8N5J4 1-248)
# T7 sequence: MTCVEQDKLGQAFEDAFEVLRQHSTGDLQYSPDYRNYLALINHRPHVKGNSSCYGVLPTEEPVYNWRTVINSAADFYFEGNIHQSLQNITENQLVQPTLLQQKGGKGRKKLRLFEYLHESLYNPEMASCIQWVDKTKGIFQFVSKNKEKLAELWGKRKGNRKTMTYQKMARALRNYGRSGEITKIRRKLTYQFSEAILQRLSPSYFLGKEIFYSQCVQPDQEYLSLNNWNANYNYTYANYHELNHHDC
# Outline: as §1
# ELF4 = ELF4 (Homo sapiens, UniProt Q99607 1-663)
# ELF4, sequence (Q99607 whole entry): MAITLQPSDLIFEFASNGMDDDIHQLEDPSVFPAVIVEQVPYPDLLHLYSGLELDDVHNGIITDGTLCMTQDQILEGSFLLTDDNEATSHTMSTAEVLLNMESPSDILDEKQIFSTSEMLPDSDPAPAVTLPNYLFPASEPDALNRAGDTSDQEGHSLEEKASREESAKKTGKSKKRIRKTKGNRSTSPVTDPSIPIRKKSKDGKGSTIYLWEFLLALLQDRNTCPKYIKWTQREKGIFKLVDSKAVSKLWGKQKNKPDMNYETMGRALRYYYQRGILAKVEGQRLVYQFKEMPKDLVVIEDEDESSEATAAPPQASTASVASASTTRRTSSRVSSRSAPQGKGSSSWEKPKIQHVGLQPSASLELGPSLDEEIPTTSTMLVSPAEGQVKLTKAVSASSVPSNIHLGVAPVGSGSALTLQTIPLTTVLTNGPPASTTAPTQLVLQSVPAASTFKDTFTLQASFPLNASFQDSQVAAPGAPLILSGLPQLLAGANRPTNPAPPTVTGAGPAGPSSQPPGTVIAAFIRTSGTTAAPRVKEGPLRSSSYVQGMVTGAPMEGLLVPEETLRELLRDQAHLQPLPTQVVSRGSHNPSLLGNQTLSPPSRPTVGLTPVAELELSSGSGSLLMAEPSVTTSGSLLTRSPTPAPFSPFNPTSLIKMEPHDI
# Outline: as §1
# ELK4 = molecular target: T8, ELK4 (Homo sapiens, UniProt P28324-2 1-405)
# T8 sequence: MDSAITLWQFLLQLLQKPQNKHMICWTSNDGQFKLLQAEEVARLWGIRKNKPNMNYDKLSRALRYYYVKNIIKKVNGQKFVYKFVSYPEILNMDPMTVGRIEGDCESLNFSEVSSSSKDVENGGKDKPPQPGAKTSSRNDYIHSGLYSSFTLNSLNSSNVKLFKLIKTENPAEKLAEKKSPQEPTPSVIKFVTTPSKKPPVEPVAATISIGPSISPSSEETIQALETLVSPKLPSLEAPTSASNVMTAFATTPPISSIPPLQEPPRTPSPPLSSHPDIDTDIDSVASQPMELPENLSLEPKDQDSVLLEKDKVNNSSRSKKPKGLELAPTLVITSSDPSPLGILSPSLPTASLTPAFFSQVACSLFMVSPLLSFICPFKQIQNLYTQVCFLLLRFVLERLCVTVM
# Outline: as §1
sequence,measurement,setting,value
ACAGCC,binding signal,FLI1,"1 fold enrichment (6-mer frequency, TF over GST control)"
same,binding signal,ELK1,"1.1 fold enrichment (6-mer frequency, TF over GST control)"
same,binding signal,GABPA,"1.07 fold enrichment (6-mer frequency, TF over GST control)"
same,binding signal,ERG,"1.02 fold enrichment (6-mer frequency, TF over GST control)"
same,binding signal,ELF1,"1.11 fold enrichment (6-mer frequency, TF over GST control)"
same,binding signal,EHF,"1.11 fold enrichment (6-mer frequency, TF over GST control)"
same,binding signal,SPIB,"1.03 fold enrichment (6-mer frequency, TF over GST control)"
same,binding signal,FEV,"1.02 fold enrichment (6-mer frequency, TF over GST control)"
same,binding signal,SPIC,"1.08 fold enrichment (6-mer frequency, TF over GST control)"
same,binding signal,ELF4,"1.11 fold enrichment (6-mer frequency, TF over GST control)"
same,binding signal,ELK4,"1.04 fold enrichment (6-mer frequency, TF over GST control)"

# From publication PMC7862700, “An all-to-all approach to the identification of sequence-specific readers for epigenetic DNA modifications on cytosine”
